Several values for one entry are separate records, joined by “and”; a condition that tells them apart may be missing. Equal values may be shown once. Values without a mark were called inactive. Inconclusive results are not listed. Where a call stands in place of a potency, no number is given. Activity calls are given as the source filed them. Unless noted, the call rests on the fitted dose curve; in most records, active means well fitted curve in the direction sought with a large enough effect in the repeat runs; inconclusive means weak or mixed curves; inactive means no such curve, though single readings can be large; an effect the other way counts as inactive or inconclusive.
Experiments:
[1] = qHTS assay to identify small molecule agonists of the estrogen receptor alpha (ER-alpha) signaling pathway in the presence of an antagonist - cell viability counter screen (AID 1259386);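 further: series mostly up to about 92 µM; cells exposed to compounds for 22 h at 37 °C before the viability read; nearly all actives have a fitted effect of over 30% in size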
Procedure, shortened: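 VM7Luc4E2 cells (endogenous full-length ER-alpha, 4×ERE-luciferase) were held 5 days in phenol red-free medium with 10% charcoal-stripped FBS, plated, then given 10.0nM ICI-182,780 and compounds at 15 concentrations for 22hr at 37C; viability read by CellTiter-Fluor fluorescence.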

[2] = qHTS assay to identify small molecule antagonists of the TGF-beta/Smad signaling pathway - cell viability counter screen (AID 1346824); further: nearly all actives have a fitted effect of over 50% in size; further: potency means the concentration at half of the fitted maximal effect
Procedure, shortened: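 Cytotoxicity counter-screen run in the same wells as the beta-lactamase Smad reporter read: CellTiter-Glo luminescence after 30 min at room temperature. HEK 293T SBE-bla cells had 5 hr compound exposure at 37 C with TGF-beta1 (0.25 ng/mL stock).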

[3] = qHTS assay to identify small molecule agonists of the TGF-beta/Smad signaling pathway - cell viability counter screen (AID 1346829); further: top concentration of the series differs between compounds; nearly all actives have a fitted effect of over 45% in size
Procedure, shortened: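 In parallel with the Smad reporter read, viability of HEK 293T cells stably carrying SBE-bla is quantified by ATP luminescence following 5 hr compound treatment.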

[4] = molecular target: Thyrotropin-releasing hormone receptor (Homo sapiens) (UniProt P34981); assay: qHTS assay to identify small molecule antagonists of the thyrotropin-releasing hormone receptor (TRHR) signaling pathway (AID 1346877; active means well fitted inhibition curve with a large enough effect in the repeat runs, not every such curve was filed as active; further: series mostly up to about 51 µM)
Procedure, shortened: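 TRHR-expressing HEK293 cells were seeded, cultured 18 h at 37 °C, then loaded with calcium dye for 2 h. Compounds were pre-incubated 5 min at room temperature before 1 nM TRH (final) was added, and kinetic fluorescence was recorded for 3 min.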

[5] = molecular target: Thyrotropin-releasing hormone receptor (Homo sapiens) (UniProt P34981); assay: qHTS assay to identify small molecule agonists of the thyrotropin-releasing hormone receptor (TRHR) signaling pathway (AID 1346891; calls by dose curve; further: series mostly up to about 58 µM)
Procedure, shortened: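 HEK293 cells expressing TRHR plated 18 h at 37 C/5% CO2, calcium dye-loaded 2 h at 37 C, then compound added (agonist mode); kinetic calcium fluorescence read 3 min at 1 s intervals; 15 concentrations in triplicate.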

[6] = Human pregnane X receptor (PXR) small molecule agonists, qHTS cell viability counter screen (AID 1346977); further: nearly all actives have a fitted effect of over 50% in size; further: potency means the concentration at half of the fitted maximal effect
Procedure, shortened: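 PXR-Luc HepG2 cells (2,000/well, 5% charcoal-stripped FBS) preincubated 5 hr, then exposed to compounds 24 hr at 37 C. Viability read in the same wells by CellTiter-Fluor fluorescence, reagent added at 23 hr, 1 hr incubation.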

[7] = Caspase-3/7 induction in HepG2 cells by small molecules, qHTS assay (AID 1346978); further: nearly all actives have a fitted effect of over 15% in size; further: potency means the concentration at half of the fitted maximal effect
Procedure, shortened: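 Caspase-3/7 induction was measured by Caspase-Glo 3/7 luminescence (30 min, room temperature) after a 17 hr compound exposure of wild-type HepG2 cells seeded at 2,000 per well and pre-incubated 5 hr.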

[8] = Caspase-3/7 induction in CHO-K1 cells by small molecules, qHTS cell viability counter screen (AID 1346979); further: nearly all actives have a fitted effect of over 35% in size; further: potency means the concentration at half of the fitted maximal effect
Procedure, shortened: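 Wild-type CHO-K1 cells (1,500/well) treated with compound after 5 h plating; after 16 h at 37C, viability read as CellTiter-Fluor fluorescence following 1 h reagent incubation, in the same wells as the caspase read.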

[9] = Caspase-3/7 induction in CHO-K1 cells by small molecules, qHTS assay (AID 1346980); further: nearly all actives have a fitted effect of over 15% in size
Procedure, shortened: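 Luminescent Caspase-Glo 3/7 read (30min, room temperature) quantified apoptosis induction. Cells were wild-type CHO-K1, treated with compound for 17hr at 37 C and 5% CO2.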

[10] = molecular target: Nuclear receptor subfamily 1 group I member 2 (Rattus norvegicus) (UniProt Q9R1A7); assay: Rat pregnane X receptor (rPXR) activation by small molecules, qHTS assay (AID 1346983); settings: rPXR luciferase reporter cells, One-Glo luminescence, 24 h; hits give high values; further: nearly all actives have a fitted effect of over 20% in size
Procedure, shortened: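 Luminescent readout (One-Glo luciferase, 30 min room temperature) followed 24 hr compound treatment at 37 C of rPXR cells plated 2,000 per well and preincubated 5hr; qHTS format with compounds delivered in DMSO.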

[11] = molecular target: Acetylcholinesterase (Homo sapiens) (UniProt P22303); assay: Acetylcholinesterase (AChE) small molecule antagonists: colormetric cell-based qHTS assay (AID 1347395; calls by dose curve; further: nearly all actives have a fitted effect of over 30% in size; further: potency means the concentration at half of the fitted maximal effect)
Procedure, shortened: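 SH-SY5Y cells attached overnight, exposed to compound 30 min at 37 C, then given DTNB/acetylthiocholine; after 90 min at 37 C, colorimetric thiocholine read gives cellular AChE activity.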

[12] = molecular target: Progesterone receptor (Homo sapiens) (UniProt P06401); assay: qHTS assay to identify small molecule antagonists of the progesterone receptor (PR) signaling pathway (AID 1346795; active means well fitted inhibition curve with a large enough effect in the signal ratio in the repeat runs, not every such curve was filed as active; the % refers to the signal ratio; further: potency means the concentration at half of the fitted maximal effect)
Procedure, shortened: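 PR-UAS-bla HEK293T cells with beta-lactamase reporter under UAS control, in 2% charcoal-stripped FBS, treated with compounds plus 1 nM promegestone (R5020, final) for 16 hr at 37C. Read-out: FRET beta-lactamase substrate fluorescence after 2 hr at room temperature.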

[13] = qHTS assay to identify small molecule antagonists of the progesterone receptor (PR) signaling pathway - cell viability counter screen (AID 1346798); further: nearly all actives have a fitted effect of over 50% in size; further: potency means the concentration at half of the fitted maximal effect
Procedure, shortened: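 PR-UAS-bla HEK293T cells, 3,000/well in 2% charcoal-stripped FBS medium, dosed with compounds plus R5020 agonist and incubated 16 h at 37C. Viability then measured in the same wells by CellTiter-Glo luminescence after 30 min at RT.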

[14] = qHTS assay to identify small molecule agonists of the progesterone receptor (PR) signaling pathway - cell viability counter screen (AID 1346799; calls by dose curve; further: nearly all actives have a fitted effect of over 45% in size; further: potency means the concentration at half of the fitted maximal effect)
Procedure, shortened: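 Counter screen in the PR-UAS-bla HEK293T wells (2% charcoal-stripped FBS, 16 h compound exposure at 37 C) after the bla read. CellTiter-Glo added, 30 min at room temperature, luminescence read as cell viability.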

[15] = qHTS assay to identify small molecule agonists of the TGF-beta/Smad signaling pathway (AID 1346859; active means well fitted activation curve with a large enough effect in the signal ratio in the repeat runs, not every such curve was filed as active; the % refers to the signal ratio; further: series mostly up to about 77 µM)
Procedure, shortened: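 SBE-bla HEK293T cells plated overnight, then compound exposure for 5 h at 37 C. Beta-lactamase reporter read with LiveBLAzer B/G FRET substrate after 2 h at room temperature, fluorescence at 405 nm excitation, 460/530 nm emission.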

[16] = Caspase-3/7 induction in HepG2 cells by small molecules, qHTS cell viability counter screen (AID 1346981); further: nearly all actives have a fitted effect of over 30% in size; further: potency means the concentration at half of the fitted maximal effect
Procedure, shortened: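 Wild-type HepG2 cells (2,000/well) were allowed to settle for 5 hr at 37 C, 5% CO2, then dosed with compounds in DMSO by pin transfer. After 16 hr at 37 C, CellTiter-Fluor was added and fluorescence read 1 hr later.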

[17] = molecular target: Progesterone receptor (Homo sapiens) (UniProt P06401); assay: qHTS assay to identify small molecule agonists of the progesterone receptor (PR) signaling pathway (AID 1346784; calls by dose curve; further: nearly all actives have a fitted effect of over 30% in size)
Procedure, shortened: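 PR-UAS-bla HEK 293T cells (beta-lactamase reporter under UAS) in 2% charcoal-stripped FBS, dosed with 23 nL compound after 6 hr, incubated 16hr at 37C. LiveBLAzer B/G FRET substrate added, fluorescence read after 2 hours.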

[18] = molecular target: Nuclear receptor subfamily 1 group I member 2 (Homo sapiens) (UniProt O75469); assay: Human pregnane X receptor (PXR) small molecule agonists, qHTS assay (AID 1346982); further: nearly all actives have a fitted effect of over 35% in size; further: potency means the concentration at half of the fitted maximal effect
Procedure, shortened: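 PXR-Luc HepG2 cells (CYP3A4 promoter-driven luciferase) were seeded in medium with 5% charcoal-stripped FBS, left 5 hr at 37 C, then exposed to compounds in DMSO for 24 hr. Luminescence was read after ONE-Glo addition.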

Nuclear receptor subfamily 1 group I member 2 (Homo sapiens), sequence (O75469 whole entry, looked up): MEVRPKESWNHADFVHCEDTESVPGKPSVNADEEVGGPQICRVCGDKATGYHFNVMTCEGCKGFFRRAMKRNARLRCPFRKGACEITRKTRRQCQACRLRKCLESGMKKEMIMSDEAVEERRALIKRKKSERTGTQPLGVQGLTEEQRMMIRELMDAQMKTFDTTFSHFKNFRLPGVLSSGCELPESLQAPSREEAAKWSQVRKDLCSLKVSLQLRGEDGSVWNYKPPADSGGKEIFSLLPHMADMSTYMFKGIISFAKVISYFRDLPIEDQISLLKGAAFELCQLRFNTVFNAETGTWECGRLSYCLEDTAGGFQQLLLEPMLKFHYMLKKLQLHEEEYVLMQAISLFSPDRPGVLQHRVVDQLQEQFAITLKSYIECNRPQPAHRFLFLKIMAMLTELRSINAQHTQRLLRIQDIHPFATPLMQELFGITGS
Progesterone receptor (Homo sapiens), sequence (P06401 whole entry, looked up): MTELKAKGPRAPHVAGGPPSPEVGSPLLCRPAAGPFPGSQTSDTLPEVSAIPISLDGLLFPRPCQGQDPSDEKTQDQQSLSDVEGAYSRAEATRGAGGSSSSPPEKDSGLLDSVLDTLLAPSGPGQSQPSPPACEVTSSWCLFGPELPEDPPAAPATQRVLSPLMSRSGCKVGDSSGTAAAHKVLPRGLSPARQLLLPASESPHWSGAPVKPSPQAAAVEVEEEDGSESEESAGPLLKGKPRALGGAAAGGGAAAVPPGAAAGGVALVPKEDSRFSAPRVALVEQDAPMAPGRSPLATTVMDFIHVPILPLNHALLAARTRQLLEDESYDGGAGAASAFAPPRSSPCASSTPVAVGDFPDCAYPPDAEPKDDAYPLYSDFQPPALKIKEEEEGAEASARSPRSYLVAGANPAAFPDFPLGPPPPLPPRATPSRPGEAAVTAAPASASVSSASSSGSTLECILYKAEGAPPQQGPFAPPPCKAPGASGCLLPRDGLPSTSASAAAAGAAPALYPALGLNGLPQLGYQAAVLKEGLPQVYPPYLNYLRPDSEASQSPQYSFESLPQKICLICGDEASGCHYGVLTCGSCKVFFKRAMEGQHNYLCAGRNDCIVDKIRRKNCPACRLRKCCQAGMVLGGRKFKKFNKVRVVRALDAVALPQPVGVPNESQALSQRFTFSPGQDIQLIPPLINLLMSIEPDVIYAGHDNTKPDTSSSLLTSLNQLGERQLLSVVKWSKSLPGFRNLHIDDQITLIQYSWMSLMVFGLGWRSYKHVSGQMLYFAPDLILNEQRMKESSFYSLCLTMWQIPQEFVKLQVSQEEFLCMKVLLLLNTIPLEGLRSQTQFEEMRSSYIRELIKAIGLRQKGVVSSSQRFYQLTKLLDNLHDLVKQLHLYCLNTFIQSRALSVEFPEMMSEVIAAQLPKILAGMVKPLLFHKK
Acetylcholinesterase (Homo sapiens), sequence (P22303 whole entry, looked up): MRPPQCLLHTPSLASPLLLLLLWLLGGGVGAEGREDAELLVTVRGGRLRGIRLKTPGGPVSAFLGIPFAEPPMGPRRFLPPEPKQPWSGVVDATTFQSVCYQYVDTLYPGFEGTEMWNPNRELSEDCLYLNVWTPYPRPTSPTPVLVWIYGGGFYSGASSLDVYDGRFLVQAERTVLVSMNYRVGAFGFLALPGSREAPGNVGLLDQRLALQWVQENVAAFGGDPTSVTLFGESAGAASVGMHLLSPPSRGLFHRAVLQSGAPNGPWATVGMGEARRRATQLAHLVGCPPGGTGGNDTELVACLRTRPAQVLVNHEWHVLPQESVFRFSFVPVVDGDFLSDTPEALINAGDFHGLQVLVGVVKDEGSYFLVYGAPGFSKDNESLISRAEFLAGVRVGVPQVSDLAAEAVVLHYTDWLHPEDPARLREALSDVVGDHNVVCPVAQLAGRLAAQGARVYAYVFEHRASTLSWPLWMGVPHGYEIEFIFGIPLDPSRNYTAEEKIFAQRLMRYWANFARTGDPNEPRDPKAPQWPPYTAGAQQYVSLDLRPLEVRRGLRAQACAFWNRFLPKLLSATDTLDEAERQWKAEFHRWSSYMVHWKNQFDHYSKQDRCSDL
Thyrotropin-releasing hormone receptor (Homo sapiens), sequence (P34981 whole entry, looked up): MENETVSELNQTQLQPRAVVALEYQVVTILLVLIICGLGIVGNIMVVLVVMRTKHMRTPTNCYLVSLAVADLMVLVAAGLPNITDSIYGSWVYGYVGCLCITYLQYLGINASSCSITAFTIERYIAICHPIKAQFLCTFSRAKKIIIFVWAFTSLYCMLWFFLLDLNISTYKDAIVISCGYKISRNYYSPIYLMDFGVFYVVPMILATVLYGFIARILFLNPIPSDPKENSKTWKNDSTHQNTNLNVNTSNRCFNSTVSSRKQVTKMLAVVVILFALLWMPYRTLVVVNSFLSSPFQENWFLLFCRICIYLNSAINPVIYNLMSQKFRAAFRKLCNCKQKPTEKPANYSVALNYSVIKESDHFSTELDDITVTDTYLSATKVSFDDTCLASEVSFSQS
Nuclear receptor subfamily 1 group I member 2 (Rattus norvegicus), sequence (Q9R1A7 whole entry, looked up): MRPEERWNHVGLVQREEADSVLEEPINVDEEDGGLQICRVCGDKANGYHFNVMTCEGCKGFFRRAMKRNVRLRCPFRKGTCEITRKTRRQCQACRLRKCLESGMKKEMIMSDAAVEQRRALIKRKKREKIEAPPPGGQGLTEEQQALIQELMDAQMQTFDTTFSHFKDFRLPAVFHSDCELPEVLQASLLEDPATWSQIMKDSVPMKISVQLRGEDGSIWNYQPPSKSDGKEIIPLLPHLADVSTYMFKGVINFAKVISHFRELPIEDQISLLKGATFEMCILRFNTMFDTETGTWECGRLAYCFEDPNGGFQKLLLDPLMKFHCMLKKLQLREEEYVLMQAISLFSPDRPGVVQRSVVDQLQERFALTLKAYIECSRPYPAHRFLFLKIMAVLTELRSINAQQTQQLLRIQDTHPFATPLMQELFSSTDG

| SMILES | Potency [1] | Potency [2] | Potency [3] | Potency [4] | outcome [5] | Potency [6] | Potency [7] | Potency [8] | Potency [9] | max activation [10] | Potency [11] | Potency [12] | Potency [13] | Potency [14] | outcome [15] | Potency [16] | Potency [17] | Potency [18] |
| --- | --- | --- | --- | --- | --- | --- | --- | --- | --- | --- | --- | --- | --- | --- | --- | --- | --- | --- |
| C#C[C@]1(O)CC[C@H]2[C@@H]3CCC4=CC(=O)CCC4=C3C=C[C@@]21CC | inactive | inactive | inactive | inactive | inactive | inactive | inactive | 26.6 µM (active) | inactive | -15.2% | inactive | – | – | – | – | – | – | – |
| CC(Oc1cc(Cl)c(Cl)cc1Cl)C(=O)O (stereo unspecified) | inactive | inactive | inactive | inactive | inactive | inactive | inactive | inactive | inactive | – | inactive | inactive | inactive | 48.7 µM (active) | inactive | inactive | – | – |
| COc1ccc2c(c1OC)C(=O)O[C@H]2[C@@H]1c2cc3c(cc2CCN1C)OCO3 | – | inactive | – | inactive | inactive | – | inactive | 11.9 µM (active) | inactive | – | – | inactive | inactive | inactive | inactive | 11.9 µM (active) | inactive | – |
| N#CC(C#N)=C(C#N)C#N | – | inactive | inactive | – | inactive | – | inactive | – | inactive | – | inactive | inactive | inactive | – | inactive | – | inactive | inactive |
| CCCCCCCCn1sccc1=O | – | 49.1 µM (active) and 51.3 µM (active) | – | – | inactive | 50.1 µM (active) and 25.5 µM (active) | 25.5 µM (active) | 12.2 µM (active) and 11.4 µM (active) | inactive | – | inactive | 34.4 µM (active) and 1.43 µM (active) | 48.7 µM (active) and 1.14 µM (active) | – | inactive | 68.7 µM (active) and 50.9 µM (active) | inactive | 21.7 µM (active) and 4.04 µM (active) |
| CCCN(CCC)C(=O)Cc1c(-c2ccc(Cl)cc2)nc2ccc(Cl)cn12 | – | inactive | inactive | – | inactive | inactive | inactive | 33.5 µM (active) | inactive | – | inactive | 10.6 µM (active) | inactive | inactive | inactive | – | inactive | – |
| CC(C)[C@@H](C(=O)O[C@@H](C#N)c1cccc(Oc2ccccc2)c1)c1ccc(Cl)cc1 | inactive | inactive | inactive | – | – | – | inactive | 27.7 µM (active) | inactive | – | inactive | – | inactive | – | inactive | – | – | 5.53 µM (active) and 9.69 µM (active) |
| CON(C)C(=O)Nc1ccc(Cl)cc1 | inactive | inactive | – | – | – | inactive | inactive | inactive | inactive | – | inactive | – | – | inactive | inactive | inactive | inactive | 48.6 µM (active) |
| CCOC(=O)c1cn2nc(OP(=S)(OCC)OCC)cc2nc1C | inactive | inactive | inactive | – | – | inactive | inactive | – | inactive | – | 35.6 µM (active) | – | – | – | – | inactive | inactive | 30.6 µM (active) |
| CC(C)C1(C)N=C(c2ncccc2C(=O)O)NC1=O (stereo unspecified) | inactive | inactive | inactive | inactive | inactive | inactive | inactive | inactive | inactive | – | inactive | – | – | – | inactive | inactive | inactive | inactive |

— PubChem BioAssay (Tox21)
